Data published in the supplement of paper PMC3334620.
The full ranking holds about 33,000 sequences; the median of “E-score (-0.5 to 0.5)” is about -0.054, and the highest 2% start at about 0.35. Only a selection was taken, and the highest values are over-represented in it overall.

biological target: T1, Stb5 (UniProt P38699); assay: PBM E-score (8-mer binding enrichment) (E-score (-0.5 to 0.5)); higher = stronger / more preferred TF binding; settings: protein concentration: 200 nM; construct: GST-full length
T1 sequence: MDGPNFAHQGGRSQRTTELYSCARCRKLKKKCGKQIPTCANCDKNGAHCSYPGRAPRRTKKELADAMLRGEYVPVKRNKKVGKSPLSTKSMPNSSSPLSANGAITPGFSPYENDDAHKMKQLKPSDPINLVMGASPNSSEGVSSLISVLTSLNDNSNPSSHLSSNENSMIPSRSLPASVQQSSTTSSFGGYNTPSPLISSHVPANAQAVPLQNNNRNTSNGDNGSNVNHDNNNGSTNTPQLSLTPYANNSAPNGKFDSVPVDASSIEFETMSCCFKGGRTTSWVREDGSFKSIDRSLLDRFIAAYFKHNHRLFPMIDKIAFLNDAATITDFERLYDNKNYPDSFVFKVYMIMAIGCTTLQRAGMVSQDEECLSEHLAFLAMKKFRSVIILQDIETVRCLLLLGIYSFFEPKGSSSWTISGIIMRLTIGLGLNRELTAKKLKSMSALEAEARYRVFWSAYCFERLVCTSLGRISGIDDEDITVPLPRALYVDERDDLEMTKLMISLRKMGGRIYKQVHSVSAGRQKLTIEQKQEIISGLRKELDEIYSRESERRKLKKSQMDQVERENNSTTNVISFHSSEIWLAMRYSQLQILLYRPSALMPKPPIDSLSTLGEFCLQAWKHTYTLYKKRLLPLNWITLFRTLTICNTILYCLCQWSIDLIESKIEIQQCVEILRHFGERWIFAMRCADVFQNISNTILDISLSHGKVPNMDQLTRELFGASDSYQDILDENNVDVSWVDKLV
Method: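 Universal 'all 10-mer' protein binding microarrays (Agilent AMADID 015681) probed with GST-tagged S. cerevisiae TFs (full-length or DBD) made by in vitro transcription/translation (PURExpress), about 100-200 nM. Bound TF was detected with fluorescent anti-GST. Each ungapped 8-mer (which stands for itself and its reverse complement) is scored by the PBM enrichment score (E-score), a modified Wilcoxon-Mann-Whitney statistic from -0.5 to +0.5, computed with the Universal PBM Analysis Suite. Scale: above 0.35 generally sequence-specific binding.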

| Sequence | PBM E-score |
| --- | --- |
| GCTCGGAC | 0.242 |
| CCATCGGG | 0.262 |
| TGTAGCAA | -0.0607 |
| CGGGATTA | 0.471 |
| AAGCCCGC | 0.443 |
| GCCGCCGA | 0.329 |
| CCCCGATA | 0.339 |
| CCAGCCAG | -0.223 |
| AGTCGGCA | 0.325 |
| GACCAATA | 0.0169 |
| CGCCACAC | 0.0326 |
| ACGTCATC | -0.115 |
| ATGTCCCC | 0.224 |
| CCGATCGG | 0.413 |
| CCCCCCGA | 0.14 |
| CGCTGATC | 0.0743 |
| GGGCCCTA | -0.0134 |
| ACACCCGT | 0.162 |
| GCCCTACC | -0.0725 |
| CGCCGGAC | 0.396 |
| ATTGCAGA | -0.201 |
| AGGCGCGA | -0.00867 |

| Sequence | PBM E-score |
| --- | --- |
| ACTCTACG | -0.241 |
| CGTCCCGC | 0.2 |
| CGGTCATC | 0.135 |
| CACCGGAG | 0.379 |
| AAGTCCGT | 0.454 |
| AACGAGGC | -0.168 |
| CGCCGACA | 0.354 |
| ACGGACAT | 0.41 |
| CTAAACCC | 0.233 |
| ATCTTTGA | -0.157 |
| AGCTCCCC | -0.226 |
| ATTAGTCC | 0.248 |
| CGGCAGGA | 0.134 |
| ACGCCGAT | 0.35 |
| ATTATACA | 0.0217 |
| ACCGGTGC | 0.377 |
| CCCCCGGG | 0.237 |
| ACGGCAAA | 0.235 |
| CAATTTTA | -0.00732 |
| TCGCGCAA | -0.136 |
| TACCCCAA | -0.157 |
| GGACTTAC | 0.358 |

| Sequence | PBM E-score |
| --- | --- |
| GTACCGAC | 0.382 |
| AATTGGCG | 0.063 |
| CGGTGAAA | 0.41 |
| CATCCGAC | 0.288 |
| CGGTCCTC | 0.16 |
| GCCCCGCA | 0.262 |
| CCTGACTC | -0.153 |
| AGCCCGCT | 0.317 |
| ACGGACAC | 0.215 |
| AGAGCAGA | -0.138 |
| AACGCCGG | 0.44 |
| AGACTTGG | -0.17 |
| AAGCCCGT | 0.417 |
| AGAAAGAG | -0.102 |
| AGTCCGGG | 0.274 |
| ATGTCCGG | 0.415 |
| GGGATGTA | -0.0169 |
| TCAGTGAA | -0.111 |
| CATTTTAG | 0.189 |
| CTCCGCCA | 0.293 |
| CAGTTGCC | -0.0751 |
| ATTAGCTG | -0.119 |

| Sequence | PBM E-score |
| --- | --- |
| AGGGGCGG | 0.36 |
| AGCACCAC | -0.0526 |
| CCGAAGCG | 0.225 |
| AATCTCCC | -0.0498 |
| ACGGACCT | 0.426 |
| CATGCCGA | 0.168 |
| CGCATCTC | -0.00684 |
| GTAAGATA | 0.0697 |
| AGTGCCGG | 0.407 |
| GACACCGC | 0.454 |
| AACACCTG | 0.179 |
| TCTGTGCA | -0.195 |
| CGGCTTTC | 0.061 |
| ACGGGGAC | 0.241 |
| ACTCCGTG | 0.352 |
| ATGCCGCC | 0.423 |
| GACAGTTA | -0.0979 |
| CTCAGAAC | -0.191 |
| AACATGGT | -0.217 |
| CGGTAGTC | 0.18 |
| ATTCCGGA | 0.115 |
| AGGAAGTA | 0.0105 |

| Sequence | PBM E-score |
| --- | --- |
| ATTTATTG | -0.0662 |
| TACCGCGA | 0.324 |
| GGGAAATA | 0.134 |
| CCGACCGC | 0.284 |
| GCCCCGCC | 0.403 |
| ACGATCCT | -0.231 |
| CAGTTCCG | 0.0961 |
| AGGTTGTC | -0.204 |
| CAACACCG | 0.408 |
| ATTCCCGA | 0.379 |
| ACGGCCGT | 0.226 |
| TACGGTGA | 0.16 |
| TCTTTACA | -0.117 |
| AAAGTCTC | -0.145 |
| ACCCGATC | 0.19 |
| CTTCAAAG | -0.124 |
| TCACTCGA | -0.204 |
| GCACGGGC | 0.2 |
| GGCGGAAC | 0.25 |
| ACCGCCGT | 0.38 |
| GGCGAGTA | -0.101 |
| GACGGTGA | 0.325 |
